# The list shows a part of the results. Inconclusive results are not listed. Active and inactive are the calls of the source. Calls follow the shape of the dose curve; as a rule, active = well fitted inhibition curve with a large enough effect; inconclusive = small, poorly fitted or top-dose-only effect; inactive = flat fitted curve, though single readings scatter.
# Biological target: Ubiquitin carboxyl-terminal hydrolase 1 (Homo sapiens) (UniProt O94782)
# Assay: Inhibitors of USP1/UAF1: Hit Validation in Primary Assay
# Conditions: Ub-Rhodamine cleavage, fluorescence kinetic read
# From the text: Deubiquitinating enzymes (DUBs) are a class of enzymes that can cleave isopeptide bond formed between the C-terminal carboxylate of ubiquitin and a lysine side-chain amino group on the target protein. Among them, ubiquitin specific proteases (USPs) constitute the largest DUB family. Human USPs are emerging as promising targets for pharmacological intervention because of their connection to a number of human diseases, including prostate, colon and breast cancer (1, 2), pediatric acute lymphoblastic leukemia (3), and familial cylindromatosis (4). The advantage of inhibiting USPs lies in the potential specificity of therapeutic intervention that can lead to better efficacy and reduce nonspecific side effects. […] This miniaturized assay has a fluorescent read-out and is used to screen the NIH Molecular Libraries Small Molecule Repository (MLSMR) in order to identify a small molecule that inhibits USP1. […]
# 3 microliters of reagents (buffer in columns 3 and 4 as negative control and 1nM USP1/UAF1 complex in columns 1, 2, and 5-48) are dispensed into Greiner black solid bottom 1536-well assay plates. […] The plates are immediately centrifuged at 1000 rpm for 15 seconds, and subsequently transferred to a ViewLux high-throughput CCD imager (PerkinElmer) wherein kinetic measurements of fluorescence are acquired using 480 nm excitation/540 nm emission filter set (6 reads every 60 seconds, see Table 1). […]
# Chain of Ubiquitin carboxyl-terminal hydrolase 1 (Homo sapiens) (O94782 whole entry, looked up): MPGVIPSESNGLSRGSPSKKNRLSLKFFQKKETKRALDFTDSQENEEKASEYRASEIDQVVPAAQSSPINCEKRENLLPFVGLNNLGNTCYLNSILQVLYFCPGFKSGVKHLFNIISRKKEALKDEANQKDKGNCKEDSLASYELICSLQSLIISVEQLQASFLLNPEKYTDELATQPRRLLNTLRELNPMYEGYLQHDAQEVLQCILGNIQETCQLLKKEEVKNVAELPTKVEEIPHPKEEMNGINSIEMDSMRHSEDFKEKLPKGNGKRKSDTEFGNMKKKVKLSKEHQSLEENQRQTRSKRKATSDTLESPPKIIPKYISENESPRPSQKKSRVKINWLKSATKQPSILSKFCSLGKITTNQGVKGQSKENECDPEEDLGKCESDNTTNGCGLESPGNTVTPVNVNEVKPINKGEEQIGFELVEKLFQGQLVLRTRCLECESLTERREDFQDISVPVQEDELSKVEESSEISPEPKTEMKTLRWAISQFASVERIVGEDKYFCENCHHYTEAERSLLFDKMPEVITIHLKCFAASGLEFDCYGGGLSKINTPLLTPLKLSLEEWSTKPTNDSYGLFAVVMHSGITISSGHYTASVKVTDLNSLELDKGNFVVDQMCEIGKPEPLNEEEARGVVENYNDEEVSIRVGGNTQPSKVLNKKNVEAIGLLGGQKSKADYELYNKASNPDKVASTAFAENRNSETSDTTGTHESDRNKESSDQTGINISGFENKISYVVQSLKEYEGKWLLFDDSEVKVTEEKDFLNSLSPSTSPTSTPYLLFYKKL
smiles,measurement,value
CC(=O)c1c(O)c(C)c(O)c(Cc2c(O)c3c(c(C(=O)/C=C/c4ccccc4)c2O)OC(C)(C)C=C3)c1O,Potency,41.8 µM (active)

# Reference: PubChem BioAssay AID540327 (National Center for Advancing Translational Sciences (NCATS), 2011)
